In ChEMBL document CHEMBL1961873, “Compounds: GSK PKIS; Assays: Nanosyn kinase panel” (2012) one finds inhibition data, which are given here for one compound.

The structures appear in SMILES notation.

Experiment [1] has as its target T1, Inhibitor of nuclear factor kappa-B kinase subunit epsilon (Homo sapiens) (UniProt Q14164).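 Note: reported values are averaged percent inhibition figures against human IKKε.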
T1 sequence (whole entry): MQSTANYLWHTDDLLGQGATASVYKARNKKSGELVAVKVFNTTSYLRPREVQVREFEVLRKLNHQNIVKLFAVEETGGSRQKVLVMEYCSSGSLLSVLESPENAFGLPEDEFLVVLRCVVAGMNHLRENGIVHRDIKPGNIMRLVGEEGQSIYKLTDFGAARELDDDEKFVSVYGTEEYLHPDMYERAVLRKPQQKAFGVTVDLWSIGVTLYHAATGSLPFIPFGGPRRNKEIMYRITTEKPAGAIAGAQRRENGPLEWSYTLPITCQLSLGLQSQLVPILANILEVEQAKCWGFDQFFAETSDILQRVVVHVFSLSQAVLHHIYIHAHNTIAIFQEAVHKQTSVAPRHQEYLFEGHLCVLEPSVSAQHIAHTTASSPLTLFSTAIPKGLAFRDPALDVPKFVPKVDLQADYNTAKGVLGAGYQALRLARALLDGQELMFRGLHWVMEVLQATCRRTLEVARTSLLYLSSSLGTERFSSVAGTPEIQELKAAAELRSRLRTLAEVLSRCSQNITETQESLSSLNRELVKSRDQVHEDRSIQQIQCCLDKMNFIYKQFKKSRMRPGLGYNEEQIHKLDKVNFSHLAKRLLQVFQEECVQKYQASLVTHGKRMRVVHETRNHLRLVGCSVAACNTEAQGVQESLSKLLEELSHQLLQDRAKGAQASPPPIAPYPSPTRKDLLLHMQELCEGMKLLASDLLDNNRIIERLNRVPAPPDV
The conditions noted are these: at 1 µM.

For experiment [2], the target named is T2, Serine/threonine-protein kinase Nek1 (Homo sapiens) (UniProt Q96PY6).
T2 sequence (whole entry): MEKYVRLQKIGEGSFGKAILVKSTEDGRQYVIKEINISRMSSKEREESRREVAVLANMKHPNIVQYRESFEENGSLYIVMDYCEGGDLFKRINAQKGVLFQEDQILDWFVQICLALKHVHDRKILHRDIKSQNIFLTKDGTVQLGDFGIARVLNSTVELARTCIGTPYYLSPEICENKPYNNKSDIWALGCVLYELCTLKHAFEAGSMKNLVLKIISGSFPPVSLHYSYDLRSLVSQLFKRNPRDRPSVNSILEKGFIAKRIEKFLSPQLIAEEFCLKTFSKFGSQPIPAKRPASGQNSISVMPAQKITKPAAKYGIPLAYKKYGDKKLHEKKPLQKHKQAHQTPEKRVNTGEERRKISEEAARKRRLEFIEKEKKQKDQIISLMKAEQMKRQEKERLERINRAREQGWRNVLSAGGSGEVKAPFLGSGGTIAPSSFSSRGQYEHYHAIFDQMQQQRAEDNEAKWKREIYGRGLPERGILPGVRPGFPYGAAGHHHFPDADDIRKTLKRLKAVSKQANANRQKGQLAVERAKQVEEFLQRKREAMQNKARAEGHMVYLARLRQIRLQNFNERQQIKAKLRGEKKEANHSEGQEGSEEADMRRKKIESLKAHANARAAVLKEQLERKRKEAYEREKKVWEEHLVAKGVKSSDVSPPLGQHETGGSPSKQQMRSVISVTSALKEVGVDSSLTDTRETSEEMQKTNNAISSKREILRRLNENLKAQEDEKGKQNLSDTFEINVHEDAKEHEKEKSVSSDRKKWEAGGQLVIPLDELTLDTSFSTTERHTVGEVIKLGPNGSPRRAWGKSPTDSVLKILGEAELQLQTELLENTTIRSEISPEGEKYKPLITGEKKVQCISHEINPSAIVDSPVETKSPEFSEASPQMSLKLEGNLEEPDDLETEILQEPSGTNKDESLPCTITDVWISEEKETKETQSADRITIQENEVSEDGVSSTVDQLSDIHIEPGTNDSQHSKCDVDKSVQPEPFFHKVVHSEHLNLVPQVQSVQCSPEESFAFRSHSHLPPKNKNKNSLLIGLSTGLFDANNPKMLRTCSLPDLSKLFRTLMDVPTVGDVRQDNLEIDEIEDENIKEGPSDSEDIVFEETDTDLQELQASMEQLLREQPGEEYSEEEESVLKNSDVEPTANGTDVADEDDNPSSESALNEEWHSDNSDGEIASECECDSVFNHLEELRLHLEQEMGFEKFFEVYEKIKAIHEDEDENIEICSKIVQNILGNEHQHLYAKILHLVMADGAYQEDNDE
To be noted: at 0.1 µM.

Experiment [3] deals with T2, Serine/threonine-protein kinase Nek1 (Homo sapiens). To be noted: at 1 µM.
Experiment [4] deals with T3, Serine/threonine-protein kinase Nek2 (Homo sapiens) (UniProt P51955).
T3 sequence (whole entry): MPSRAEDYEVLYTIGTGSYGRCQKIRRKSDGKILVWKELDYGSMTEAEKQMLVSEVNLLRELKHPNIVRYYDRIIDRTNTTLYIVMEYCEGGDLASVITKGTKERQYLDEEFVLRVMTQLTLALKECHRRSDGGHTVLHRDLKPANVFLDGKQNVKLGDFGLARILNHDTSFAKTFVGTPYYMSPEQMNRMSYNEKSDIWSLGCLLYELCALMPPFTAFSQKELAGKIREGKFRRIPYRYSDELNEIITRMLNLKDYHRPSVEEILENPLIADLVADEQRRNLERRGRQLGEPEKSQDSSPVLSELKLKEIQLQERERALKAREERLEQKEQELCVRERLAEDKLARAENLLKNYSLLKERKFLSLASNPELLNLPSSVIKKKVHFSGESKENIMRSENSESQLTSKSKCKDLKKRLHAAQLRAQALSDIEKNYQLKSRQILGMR
The conditions noted are these: at 0.1 µM.

Experiment [5] concerns the target T3, Serine/threonine-protein kinase Nek2 (Homo sapiens). To be noted: at 1 µM.
The target of experiment [6] is Serine/threonine-protein kinase Nek6 (Homo sapiens) (UniProt Q9HC98). To be noted: at 0.1 µM.
Chain of Serine/threonine-protein kinase Nek6 (Homo sapiens) (Q9HC98 whole entry): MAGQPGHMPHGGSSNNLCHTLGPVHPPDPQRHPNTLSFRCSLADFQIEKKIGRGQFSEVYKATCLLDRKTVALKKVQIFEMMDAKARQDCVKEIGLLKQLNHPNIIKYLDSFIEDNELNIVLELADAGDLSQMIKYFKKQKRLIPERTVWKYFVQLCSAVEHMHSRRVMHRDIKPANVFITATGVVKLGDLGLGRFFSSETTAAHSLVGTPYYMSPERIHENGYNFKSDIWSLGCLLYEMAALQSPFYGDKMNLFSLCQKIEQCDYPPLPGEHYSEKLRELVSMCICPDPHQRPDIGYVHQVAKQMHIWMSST
Experiment [7] has the same target. The conditions noted are these: at 1 µM.
Experiment [8] addresses Serine/threonine-protein kinase Nek7 (Homo sapiens) (UniProt Q8TDX7). The conditions noted are these: at 0.1 µM.
For experiment [9] the target is unchanged. To be noted: at 1 µM.
The target in experiment [10] is T4, Serine/threonine-protein kinase Nek9 (Homo sapiens) (UniProt Q8TD19).
T4 sequence (whole entry): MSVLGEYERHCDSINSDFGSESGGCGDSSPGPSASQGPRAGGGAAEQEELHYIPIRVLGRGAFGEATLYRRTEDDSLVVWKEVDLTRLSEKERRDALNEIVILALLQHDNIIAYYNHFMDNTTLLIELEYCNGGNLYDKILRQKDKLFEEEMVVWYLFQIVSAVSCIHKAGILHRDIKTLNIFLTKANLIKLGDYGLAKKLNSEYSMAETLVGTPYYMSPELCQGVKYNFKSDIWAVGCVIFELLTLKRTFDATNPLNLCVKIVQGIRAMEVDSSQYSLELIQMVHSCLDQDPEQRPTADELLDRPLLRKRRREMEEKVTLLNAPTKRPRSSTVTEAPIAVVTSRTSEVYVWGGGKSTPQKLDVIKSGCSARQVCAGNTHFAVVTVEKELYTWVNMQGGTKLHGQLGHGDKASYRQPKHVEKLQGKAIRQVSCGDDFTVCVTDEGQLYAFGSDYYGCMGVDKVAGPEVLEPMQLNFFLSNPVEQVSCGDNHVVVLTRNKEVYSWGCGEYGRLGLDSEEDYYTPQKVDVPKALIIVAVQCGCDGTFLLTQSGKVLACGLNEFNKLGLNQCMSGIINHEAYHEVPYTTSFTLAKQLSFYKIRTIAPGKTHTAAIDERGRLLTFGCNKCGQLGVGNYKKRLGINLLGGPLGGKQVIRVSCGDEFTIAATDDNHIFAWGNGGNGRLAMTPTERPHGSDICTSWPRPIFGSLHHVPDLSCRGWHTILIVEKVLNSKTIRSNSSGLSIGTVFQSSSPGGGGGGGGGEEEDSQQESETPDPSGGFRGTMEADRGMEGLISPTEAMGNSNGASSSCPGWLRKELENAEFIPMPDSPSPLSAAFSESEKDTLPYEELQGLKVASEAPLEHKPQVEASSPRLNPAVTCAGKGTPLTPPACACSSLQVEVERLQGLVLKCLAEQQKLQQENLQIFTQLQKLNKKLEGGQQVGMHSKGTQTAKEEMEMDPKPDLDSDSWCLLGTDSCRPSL
The conditions noted are these: at 0.1 µM.

Experiment [11] deals with T4, Serine/threonine-protein kinase Nek9 (Homo sapiens). The conditions noted are these: at 1 µM.
Experiment [12] deals with Serine/threonine-protein kinase PLK1 (Homo sapiens) (UniProt P53350). To be noted: at 0.1 µM.
Chain of Serine/threonine-protein kinase PLK1 (Homo sapiens) (P53350 whole entry): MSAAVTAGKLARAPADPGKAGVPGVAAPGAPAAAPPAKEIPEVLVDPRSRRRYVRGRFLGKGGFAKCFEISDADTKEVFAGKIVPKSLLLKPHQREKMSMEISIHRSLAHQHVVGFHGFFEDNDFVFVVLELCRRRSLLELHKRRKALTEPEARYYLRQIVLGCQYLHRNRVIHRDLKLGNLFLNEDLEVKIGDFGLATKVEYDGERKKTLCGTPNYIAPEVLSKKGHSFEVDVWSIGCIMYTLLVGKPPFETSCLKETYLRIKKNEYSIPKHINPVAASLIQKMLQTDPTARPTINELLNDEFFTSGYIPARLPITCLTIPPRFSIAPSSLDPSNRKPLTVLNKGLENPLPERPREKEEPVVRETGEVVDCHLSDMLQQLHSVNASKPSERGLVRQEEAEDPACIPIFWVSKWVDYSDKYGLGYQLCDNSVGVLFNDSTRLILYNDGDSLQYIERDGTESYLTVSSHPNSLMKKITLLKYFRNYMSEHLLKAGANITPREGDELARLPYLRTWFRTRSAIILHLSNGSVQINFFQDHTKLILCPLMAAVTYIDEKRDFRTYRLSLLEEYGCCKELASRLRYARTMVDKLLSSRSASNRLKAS
Experiment [13] has the same target. The conditions noted are these: at 1 µM.
Experiment [14] concerns the target T5, Dual specificity protein kinase TTK (Homo sapiens) (UniProt P33981).
T5 sequence (whole entry): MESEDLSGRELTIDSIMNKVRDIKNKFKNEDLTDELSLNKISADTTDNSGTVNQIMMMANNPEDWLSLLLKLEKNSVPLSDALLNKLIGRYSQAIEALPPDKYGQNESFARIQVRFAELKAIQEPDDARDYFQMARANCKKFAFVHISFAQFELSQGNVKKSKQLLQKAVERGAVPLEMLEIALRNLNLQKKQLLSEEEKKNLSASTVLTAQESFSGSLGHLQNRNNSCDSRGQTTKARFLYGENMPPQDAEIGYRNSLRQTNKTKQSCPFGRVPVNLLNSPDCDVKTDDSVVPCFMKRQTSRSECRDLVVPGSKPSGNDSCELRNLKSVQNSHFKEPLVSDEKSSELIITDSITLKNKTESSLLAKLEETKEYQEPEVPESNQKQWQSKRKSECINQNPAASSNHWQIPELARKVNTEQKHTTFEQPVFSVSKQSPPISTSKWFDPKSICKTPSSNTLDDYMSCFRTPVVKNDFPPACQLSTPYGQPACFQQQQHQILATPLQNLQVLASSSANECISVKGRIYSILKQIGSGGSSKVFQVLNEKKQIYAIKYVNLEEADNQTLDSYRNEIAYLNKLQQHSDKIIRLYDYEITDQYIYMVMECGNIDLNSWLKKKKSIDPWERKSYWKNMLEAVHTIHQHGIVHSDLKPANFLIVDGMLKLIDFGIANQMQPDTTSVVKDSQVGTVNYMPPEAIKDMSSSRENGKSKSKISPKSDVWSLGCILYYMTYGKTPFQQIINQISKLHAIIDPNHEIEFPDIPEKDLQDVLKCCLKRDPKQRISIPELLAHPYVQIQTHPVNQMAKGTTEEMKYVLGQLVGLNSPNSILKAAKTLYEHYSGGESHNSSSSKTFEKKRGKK
The conditions noted are these: at 0.1 µM.

For experiment [15], the system named is T6, Receptor-type tyrosine-protein kinase FLT3 (Homo sapiens), P36888 [D835Y].
T6 sequence (whole entry): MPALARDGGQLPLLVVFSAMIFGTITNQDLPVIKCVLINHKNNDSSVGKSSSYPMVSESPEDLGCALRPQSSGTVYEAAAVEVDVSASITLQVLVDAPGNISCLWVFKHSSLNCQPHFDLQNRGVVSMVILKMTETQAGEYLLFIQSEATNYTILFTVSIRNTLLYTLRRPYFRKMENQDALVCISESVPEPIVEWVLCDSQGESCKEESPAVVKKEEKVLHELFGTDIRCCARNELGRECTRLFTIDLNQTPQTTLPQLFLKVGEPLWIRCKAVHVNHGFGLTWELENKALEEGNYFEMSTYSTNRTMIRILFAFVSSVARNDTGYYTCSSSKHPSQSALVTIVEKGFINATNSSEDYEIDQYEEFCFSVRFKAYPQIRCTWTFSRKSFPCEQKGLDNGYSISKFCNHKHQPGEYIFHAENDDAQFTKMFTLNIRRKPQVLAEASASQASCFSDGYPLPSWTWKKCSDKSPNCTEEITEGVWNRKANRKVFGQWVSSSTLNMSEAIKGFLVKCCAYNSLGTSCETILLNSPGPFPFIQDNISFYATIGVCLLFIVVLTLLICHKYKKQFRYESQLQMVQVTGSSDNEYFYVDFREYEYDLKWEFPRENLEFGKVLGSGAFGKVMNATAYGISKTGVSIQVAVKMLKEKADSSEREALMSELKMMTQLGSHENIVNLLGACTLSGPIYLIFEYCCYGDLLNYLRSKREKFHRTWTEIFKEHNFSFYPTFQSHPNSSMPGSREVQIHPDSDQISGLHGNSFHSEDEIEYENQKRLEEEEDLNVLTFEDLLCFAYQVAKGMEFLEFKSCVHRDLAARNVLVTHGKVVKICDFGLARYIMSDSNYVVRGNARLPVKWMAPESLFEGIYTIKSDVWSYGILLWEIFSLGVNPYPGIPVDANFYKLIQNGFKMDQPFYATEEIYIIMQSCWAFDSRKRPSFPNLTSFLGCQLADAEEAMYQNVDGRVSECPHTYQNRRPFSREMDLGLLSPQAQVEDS
To be noted: at 1 µM.

Experiment [16] has as its target Vascular endothelial growth factor receptor 3 (Homo sapiens) (UniProt P35916). The conditions noted are these: at 0.1 µM.
For experiment [17] the target is unchanged. The conditions noted are these: at 1 µM.
The target of experiment [18] is Macrophage colony-stimulating factor 1 receptor (Homo sapiens) (UniProt P07333). To be noted: at 0.1 µM.
Chain of Macrophage colony-stimulating factor 1 receptor (Homo sapiens) (P07333 whole entry): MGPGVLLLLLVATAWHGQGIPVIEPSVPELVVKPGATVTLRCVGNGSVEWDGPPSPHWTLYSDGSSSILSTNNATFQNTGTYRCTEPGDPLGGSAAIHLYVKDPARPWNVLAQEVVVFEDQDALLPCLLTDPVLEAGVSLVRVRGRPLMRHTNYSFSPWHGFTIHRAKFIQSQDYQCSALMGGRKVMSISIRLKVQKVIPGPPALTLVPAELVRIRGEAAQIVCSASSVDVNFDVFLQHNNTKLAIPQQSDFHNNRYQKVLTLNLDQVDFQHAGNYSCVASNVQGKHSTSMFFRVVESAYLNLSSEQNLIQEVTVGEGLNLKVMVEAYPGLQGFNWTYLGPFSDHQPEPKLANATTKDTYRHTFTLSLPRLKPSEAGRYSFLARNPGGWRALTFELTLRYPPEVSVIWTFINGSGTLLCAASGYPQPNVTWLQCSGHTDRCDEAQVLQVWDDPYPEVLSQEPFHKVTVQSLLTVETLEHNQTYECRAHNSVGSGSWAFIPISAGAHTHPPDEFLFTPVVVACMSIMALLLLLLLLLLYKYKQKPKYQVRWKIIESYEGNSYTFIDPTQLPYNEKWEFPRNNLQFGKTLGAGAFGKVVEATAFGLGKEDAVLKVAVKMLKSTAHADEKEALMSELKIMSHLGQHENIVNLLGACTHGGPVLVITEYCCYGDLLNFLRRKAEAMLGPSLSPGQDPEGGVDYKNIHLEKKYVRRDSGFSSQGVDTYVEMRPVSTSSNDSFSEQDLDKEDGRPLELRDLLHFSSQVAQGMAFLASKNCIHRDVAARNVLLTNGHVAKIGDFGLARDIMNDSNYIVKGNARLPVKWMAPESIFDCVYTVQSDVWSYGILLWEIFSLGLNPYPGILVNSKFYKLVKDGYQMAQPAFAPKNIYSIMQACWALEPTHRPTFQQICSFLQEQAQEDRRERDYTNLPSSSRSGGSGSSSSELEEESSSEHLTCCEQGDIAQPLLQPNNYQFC
The target is the same in experiment [19]. To be noted: at 1 µM.
Experiment [20] has as its target Tyrosine-protein kinase Fyn (Homo sapiens) (UniProt P06241). The conditions noted are these: at 0.1 µM.

Chain of Serine/threonine-protein kinase Nek7 (Homo sapiens) (Q8TDX7 whole entry, looked up): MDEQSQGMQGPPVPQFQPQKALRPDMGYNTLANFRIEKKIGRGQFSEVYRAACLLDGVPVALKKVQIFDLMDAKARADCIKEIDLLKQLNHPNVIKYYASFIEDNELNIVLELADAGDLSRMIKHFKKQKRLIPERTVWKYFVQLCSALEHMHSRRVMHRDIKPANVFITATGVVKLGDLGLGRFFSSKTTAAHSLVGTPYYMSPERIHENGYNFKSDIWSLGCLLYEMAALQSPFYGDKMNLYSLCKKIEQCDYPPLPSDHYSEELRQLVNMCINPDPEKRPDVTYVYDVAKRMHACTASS
Chain of Vascular endothelial growth factor receptor 3 (Homo sapiens) (P35916 whole entry): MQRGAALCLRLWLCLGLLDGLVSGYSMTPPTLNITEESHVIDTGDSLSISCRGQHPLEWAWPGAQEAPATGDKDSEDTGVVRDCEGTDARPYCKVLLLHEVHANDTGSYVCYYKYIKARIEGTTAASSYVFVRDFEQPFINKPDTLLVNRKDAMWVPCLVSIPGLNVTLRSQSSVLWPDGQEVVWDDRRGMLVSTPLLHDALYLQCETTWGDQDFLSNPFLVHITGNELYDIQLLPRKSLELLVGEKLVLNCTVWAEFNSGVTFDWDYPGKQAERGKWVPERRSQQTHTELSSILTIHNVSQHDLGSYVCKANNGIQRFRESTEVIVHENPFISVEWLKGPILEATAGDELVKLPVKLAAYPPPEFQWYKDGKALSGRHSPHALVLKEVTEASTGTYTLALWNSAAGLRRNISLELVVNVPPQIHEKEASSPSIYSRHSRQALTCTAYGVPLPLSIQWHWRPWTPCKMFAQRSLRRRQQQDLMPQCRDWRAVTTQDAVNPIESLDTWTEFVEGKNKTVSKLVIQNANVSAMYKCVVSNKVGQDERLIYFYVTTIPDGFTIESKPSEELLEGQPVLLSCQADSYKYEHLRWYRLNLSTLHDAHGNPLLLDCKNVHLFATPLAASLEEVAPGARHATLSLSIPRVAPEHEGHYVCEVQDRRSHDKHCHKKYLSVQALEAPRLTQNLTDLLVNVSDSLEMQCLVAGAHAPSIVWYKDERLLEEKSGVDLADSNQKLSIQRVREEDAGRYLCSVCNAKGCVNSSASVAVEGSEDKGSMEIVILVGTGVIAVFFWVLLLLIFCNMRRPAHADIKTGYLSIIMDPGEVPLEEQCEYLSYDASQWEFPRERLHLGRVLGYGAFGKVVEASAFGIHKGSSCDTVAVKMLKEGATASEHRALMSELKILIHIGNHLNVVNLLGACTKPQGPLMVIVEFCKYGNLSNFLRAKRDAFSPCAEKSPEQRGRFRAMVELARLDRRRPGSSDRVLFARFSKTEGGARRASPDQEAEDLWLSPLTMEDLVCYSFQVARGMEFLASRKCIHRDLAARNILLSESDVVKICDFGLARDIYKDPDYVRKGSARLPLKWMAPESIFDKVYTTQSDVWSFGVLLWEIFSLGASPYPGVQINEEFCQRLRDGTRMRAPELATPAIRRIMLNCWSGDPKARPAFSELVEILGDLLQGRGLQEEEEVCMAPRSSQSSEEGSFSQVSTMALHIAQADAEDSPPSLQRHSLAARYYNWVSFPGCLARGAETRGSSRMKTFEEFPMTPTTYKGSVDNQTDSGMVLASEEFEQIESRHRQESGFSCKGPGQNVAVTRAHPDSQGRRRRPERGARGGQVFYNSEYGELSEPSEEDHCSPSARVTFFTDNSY
Chain of Tyrosine-protein kinase Fyn (Homo sapiens) (P06241 2-537 limits assumed): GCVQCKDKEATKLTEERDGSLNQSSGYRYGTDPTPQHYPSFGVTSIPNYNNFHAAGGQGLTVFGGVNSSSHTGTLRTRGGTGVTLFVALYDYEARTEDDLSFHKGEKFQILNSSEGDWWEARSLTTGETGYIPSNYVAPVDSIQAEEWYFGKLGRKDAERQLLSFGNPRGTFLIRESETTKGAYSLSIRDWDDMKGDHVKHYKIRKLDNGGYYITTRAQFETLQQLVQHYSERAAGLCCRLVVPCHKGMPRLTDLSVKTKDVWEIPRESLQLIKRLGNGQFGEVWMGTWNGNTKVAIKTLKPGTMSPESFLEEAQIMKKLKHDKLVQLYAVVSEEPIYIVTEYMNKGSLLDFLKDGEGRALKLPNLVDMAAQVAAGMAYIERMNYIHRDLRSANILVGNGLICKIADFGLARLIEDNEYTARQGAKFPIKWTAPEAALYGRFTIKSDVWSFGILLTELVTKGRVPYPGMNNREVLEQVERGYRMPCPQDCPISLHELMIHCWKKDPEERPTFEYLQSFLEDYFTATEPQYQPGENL

Take `Cc1nnc(-c2cccc(-c3ccc(C(=O)NCC4CC4)cc3)c2)o1`: the inhibition in experiment [1] is 8.77%; in experiment [2] it was 3.27%; in experiment [3], 4%; in [4], 6.76%; in experiment [5] it was 5.41%; in experiment [6], 2.74%. Moreover, the inhibition in experiment [7] worked out at 6.86%; in experiment [8], 4.29%; in experiment [9], 4.11%; in experiment [10] it was 4.46%; in experiment [11] it was 7.69%; in [12], 4.37%. For the same compound, the inhibition was 3.89% in experiment [13]; 9.53% in experiment [14]; 0.86% in experiment [15]; 4.47% in experiment [16]; -1.03% in experiment [17]; 2.5% in experiment [18]. For the same compound, the figures for the inhibition in experiment [19] and in experiment [20] were 1.96% and 1.1%, respectively.

Usually inhibition stands for the drop in the measured response relative to a control, in per cent.
